Out of some 320,000 compounds screened, about 2,100 (0.66%) were called active. Roughly 53% stayed inconclusive and do not appear here. The call rests on the fitted dose curve; in most records, active means well fitted inhibition curve with a large enough effect in the signal ratio, with a control signal flat (not every such curve was filed as active); inconclusive means small, poorly fitted or top-dose-only effect, or effect the other way, or a change in a side signal; inactive means flat fitted curve, though single readings scatter; the % refers to the signal ratio. What follows is part of a selection rich in actives, with near analogues and random picks from the rest.
Potency means the concentration at half of the fitted maximal effect.

The test in a line: qHTS Assay for Lipid Storage Modulators in Drosophila S3 Cells.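 On cell number change: cells counted by Cell Tracker Red CMTPX staining in the red channel.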 On lipid storage change, negative = inhibition: on the % scale 0 is the no-effect control and ±100 the full control effect. Conditions: BODIPY lipid droplet fluorescence, 18-24 h, cells fed with added oleic acid; cell number change: measured here: cell count max response; series mostly up to 46.1 µM; lipid storage change, negative = inhibition: at the top concentration. The procedure, abridged:
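Drosophila S3 cells got compounds at several concentrations plus oleic acid (400 uM solution). Laser-scanning cytometry with 488 nm excitation read lipid droplets at 500-530 nm and cells at 575-640 nm. Percent activity was relative to 20 uM Triacsin C.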
On to `CCn1c(CNC(=O)COc2c(C)cccc2C)nnc1SCC(=O)Nc1nccs1`, for which the “lipid storage change, negative = inhibition” value is 11.3% (inactive) and the cell number change came out at -11%.

On to `CCCn1cc2c(c1-c1ccc(C)cc1)c(=O)n(C)c(=O)n2C`, for which the “lipid storage change, negative = inhibition” value was -9.64% (inactive) and the cell number change was determined as 4.81%.

As for `CCOc1cc(C2C(C(=O)c3ccc(C)o3)=C(O)C(=O)N2CCc2ccccc2)ccc1O` (stereo unspecified), the “lipid storage change, negative = inhibition” value was 16.1% (inactive).

Turning to `COc1ccc(CCNC(=O)C2CC3Cn4c(nc5ccccc54)C3N2C)cc1` (stereo unspecified), the “lipid storage change, negative = inhibition” value was 6.16% (inactive) and the cell number change came out at -10.7%.

For `CN(C(=O)COC(=O)c1ccc2c(c1)NC(=O)CS2)C1CCS(=O)(=O)C1` (stereo unspecified), the result was inactive and the cell number change was 4.6%.

On to `O=C(NC1CCCCC1)C1Cc2ccccc2CN1S(=O)(=O)c1ccc(F)cc1` (stereo unspecified), for which the “lipid storage change, negative = inhibition” value was -0.186% (inactive) and the cell number change amounted to -3.73%.

As for `Cc1ccc(NC(=O)CCN2C(=O)c3ccccc3C2=O)c(C)c1`, the “lipid storage change, negative = inhibition” value is -5.21% (inactive) and the cell number change is 5.45%.

For the molecule `COc1ccc(/C=C2/Sc3ccc(C(=O)N4CCc5ccccc5C4)cc3NC2=O)cc1`, the “lipid storage change, negative = inhibition” value is 13.9% (inactive) and the cell number change was 0.0626%.

For `Cc1ccc(NC(=O)c2cccs2)cc1NC(=O)c1cccc(F)c1`, the “lipid storage change, negative = inhibition” value is 16.8% (inactive) and the cell number change was 9.07%.

As to `Oc1[nH]c2ccccc2c1N=Nc1ccc(F)cc1`, the Potency was 20.6 µM (active) and the cell number change was -4.65%.

`CCOc1ncccc1C(=O)Nc1cccc(S(=O)(=O)N2CCCCC2)c1`: the “lipid storage change, negative = inhibition” value is 25.8% (inactive) and the cell number change was -15%.

For the molecule `CN(CC(=O)O)S(=O)(=O)c1ccc(F)cc1`, the result was inactive and the cell number change is 12.3%.

As for `Cc1[nH]nc(SCC(=O)N2CCCC2)c1[N+](=O)[O-]`, the “lipid storage change, negative = inhibition” value was -2.11% (inactive) and the cell number change was -4.82%.

For `COc1ccc(NS(=O)(=O)c2ccc(C)c(C(=O)O)c2)cc1`, the Potency was 25.9 µM (active) and the cell number change came to -20.6%.

Take `O=C(NCCCN1CCOCC1)C(=O)NCCc1ccccc1`: the “lipid storage change, negative = inhibition” value is 0.98% (inactive) and the cell number change was -0.52%.

`Nc1c(C(=O)NCCc2ccccc2)nnn1Cc1ccc(Cl)cc1`: the “lipid storage change, negative = inhibition” value was 8.7% (inactive) and the cell number change came out at -16.5%.

As for `CC[n+]1c(/C=C/N(C)c2ccccc2)oc2ccc(F)cc21`, the Potency was 25.9 µM (active) and the cell number change was 6.99%.

Take `O=C(C1=C(O)C(=O)N(CCCn2ccnc2)C1c1ccccc1)c1ccco1` (stereo unspecified): the “lipid storage change, negative = inhibition” value was -22.1% (inactive) and the cell number change is -0.647%.

On to `CN(C)c1ccc(C(=O)N2CCCC(CCC(=O)N3CCN(c4ccccn4)CC3)C2)cc1` (stereo unspecified), for which the “lipid storage change, negative = inhibition” value was -21.3% (inactive) and the cell number change is -25.3%.

Consider `CC(=O)C1=C(O)C(=O)N(CCN2CCOCC2)C1c1ccccc1` (stereo unspecified), for which the Potency is 20.6 µM (active) and the cell number change is 1.7%.

With `COC(=O)c1cc(OC)c(OC)cc1NC(=S)N1CCN(c2ccccn2)CC1`, the “lipid storage change, negative = inhibition” value is 5.07% (inactive) and the cell number change is -13.1%.

Consider `CCc1noc(C)c1C(=O)Nc1ccccc1N1CCOCC1`, for which the “lipid storage change, negative = inhibition” value was 24.3% (inactive).

`O=C(Nc1ncccn1)c1cccc(F)c1`: the molecule was called inactive and the cell number change is -18.7%.

Consider `COCCNc1nc(CSc2ccccc2)nc2sc(C)c(C)c12`, for which the “lipid storage change, negative = inhibition” value was 11.7% (inactive) and the cell number change was 2.1%.

On to `CC(=O)c1c(C(C)=O)c(C)n(-c2ccc(C)c(NC(=O)c3ccccc3Cl)c2)c1C`, for which the “lipid storage change, negative = inhibition” value was 7.18% (inactive) and the cell number change is -18.6%.

For the molecule `COc1ccc2[nH]c3c(=O)n(CCCC(=O)NC4CCC(C)CC4)c(=S)[nH]c3c2c1` (stereo unspecified), the Potency was 2.31 µM (active) and the cell number change came out at 6.49%.

Turning to `N/C(=N\OC(=O)c1cccc2ccccc12)c1cccnc1`, the “lipid storage change, negative = inhibition” value was 21.2% (inactive) and the cell number change is 18.1%.

Turning to `COc1ccc(NS(=O)(=O)c2ccc3oc(=S)[nH]c3c2)cc1`, the “lipid storage change, negative = inhibition” value was -21.1% (inactive) and the cell number change is 5.85%.

In the case of `Cc1ccc(OCc2ccc(C(=O)NCC3CCCO3)cc2)cc1C` (stereo unspecified), the Potency is 10.3 µM (active) and the cell number change was found to be -8.64%.

On to `Cc1ccccc1OCC(=O)OCC(=O)NC1CCCCCC1`, for which the cell number change was -24.2% and the outcome is “inactive [at 0.0737 µM]”.

Regarding `Cc1cc(C(=O)NCCCN2CCN(c3cc(Cl)ccc3C)CC2)n(-c2ccccc2)n1`, the cell number change is 12.1% and the lipid storage change, negative = inhibition is -3.15% [at 9.22 µM] (inactive).

`Cc1cc(Cl)c2oc(C(=O)N(C)CCCCN3CCOCC3)c(C)c2c1`: the Potency is 1.3 µM (active) and the cell number change was -10.7%.

`Cc1nn(-c2ccc(F)cc2)c(C)c1CN1CCN(CCC(C)C)C(CCO)C1` (stereo unspecified): the “lipid storage change, negative = inhibition” value was 3.51% (inactive) and the cell number change is 12.5%.

`COc1ccccc1NC(=O)NCCN1CCCCC1`: the “lipid storage change, negative = inhibition” value is -2.26% (inactive) and the cell number change worked out at 6.08%.

`COc1ccc(S(=O)(=O)N2CCC(C(=O)N[C@H](C(=O)N3CCCC3)C(C)C)CC2)cc1`: the molecule was called inactive.

`CC1(C)CCC(C)(C)NC(=S)N1`: the “lipid storage change, negative = inhibition” value was -0.404% (inactive) and the cell number change stood at -5.67%.

On to `COc1ccc(-n2nnnc2SCC(=O)NNC(=O)c2ccc([N+](=O)[O-])cc2)cc1`, for which the “lipid storage change, negative = inhibition” value was 14.8% (inactive) and the cell number change is 9.64%.

For the molecule `Cc1nn(CC(=O)Nc2ccc(Cl)c(S(=O)(=O)N(C)C)c2)c(C)c1[N+](=O)[O-]`, the Potency was 0.58 µM (active) and the cell number change is -5.49%.

With `O=C(COC(=O)COc1ccccc1)NC1CCCC1`, the “lipid storage change, negative = inhibition” value is 10.1% (inactive) and the cell number change was -5.97%.

In the case of `COc1cccc(/C=C2\Sc3ccc(C(=O)NCc4cccnc4)cc3N(C)C2=O)c1`, the “lipid storage change, negative = inhibition” value was 0.131% (inactive) and the cell number change stood at -1.61%.

`COc1ccc(NC(=O)Cc2ccc(C)c(C)c2)cc1Cl`: the “lipid storage change, negative = inhibition” value was -18.4% (inactive) and the cell number change was -32.8%.

For the molecule `COc1cccc(NC(=O)CN(C)C(=O)CSc2nc(C)cc(C)n2)c1`, the “lipid storage change, negative = inhibition” value is 24.9% (inactive) and the cell number change was 1.93%.

Consider `O=C1c2ccccc2-c2c1cccc2C(=O)N(CCO)CCO`, for which the Potency is 25.9 µM (active) and the cell number change was -9.84%.

`c1ccc(CNc2nc(NCc3ccccc3)c3ccccc3n2)cc1`: the Potency is 16.4 µM (active) and the cell number change was -9.51%.

In the case of `O=C(NCC1CCCO1)c1ccc2c(c1)C(=O)N(c1cccc([N+](=O)[O-])c1)C2=O` (stereo unspecified), the Potency is 0.82 µM (active) and the cell number change was -9.52%.

As for `Cc1ccc(/C=C2/SC(=S)N(CCC(=O)N3CCN(C)CC3)C2=O)cc1`, the “lipid storage change, negative = inhibition” value was -5.28% (inactive) and the cell number change is 1.31%.

In the case of `COc1ccc(CCNC(=O)C2CCN(S(=O)(=O)c3cnc[nH]3)CC2)cc1OC`, the “lipid storage change, negative = inhibition” value was 24.8% (inactive) and the cell number change is 4.12%.

Turning to `COc1cccc(CNC(=O)CCn2c(=O)c3cccn3c3cccnc32)c1`, the “lipid storage change, negative = inhibition” value was -26% (inactive) and the cell number change was 1.83%.

Turning to `O=S(=O)(Cc1ccccc1)Nc1ccc(S(=O)(=O)N2CCCC2)cc1`, the “lipid storage change, negative = inhibition” value was 12.9% (inactive) and the cell number change is -4.32%.

Consider `CCC(C)N(C(=O)Cn1nnc(-c2ccc(F)cc2)n1)C1CCS(=O)(=O)C1` (stereo unspecified), for which the molecule was called inactive and the cell number change was 8.11%.

In the case of `CC(C)(C)c1ccc(NC(=O)c2cc[n+]([O-])cc2)cc1`, the result was inactive and the cell number change was 27.8%.

Regarding `Cc1cc(N2CCCCC2)nc2c(C)cccc12`, the “lipid storage change, negative = inhibition” value is 9.06% (inactive) and the cell number change stood at 3.12%.

Turning to `O=C(/C=C/c1ccc2c(c1)OCO2)Nc1nncs1`, the “lipid storage change, negative = inhibition” value is 2.26% (inactive) and the cell number change is 12.8%.

On to `CN(C)CC(C)(C)CNS(=O)(=O)c1ccc(Cl)cc1`, for which the “lipid storage change, negative = inhibition” value was 1.02% (inactive) and the cell number change is 27.8%.

Take `CCn1c(=N)c(S(=O)(=O)c2ccc(C)cc2)cc2c(=O)n3ccccc3nc21`: the “lipid storage change, negative = inhibition” value was 16.3% (inactive) and the cell number change was determined as 11.4%.

For `CCc1ccc(S(=O)(=O)Nc2ccncc2)cc1`, the molecule was called inactive and the cell number change is -6.32%.

For the molecule `COc1ccc2c(c1)[nH]c1c(=O)n(N)cnc12`, the “lipid storage change, negative = inhibition” value is 8.27% (inactive) and the cell number change was found to be 6.47%.

The values are drawn from PubChem BioAssay AID2685 (National Center for Advancing Translational Sciences (NCATS), 2010).
